Drawing on ChEMBL document CHEMBL1157539, “Thousands of chemical starting points for antimalarial lead identification” (Nature, 2010), this text covers Inhibition for 60 compounds.

Common to all, as to assay type: functional
The test system of assay [1] is Plasmodium falciparum. The assay is described as follows: GSK_TCMDC: Inhibition of Plasmodium falciparum 3D7 in whole red blood cells, using parasite LDH activity as an index of growth. Test compounds present at 2uM.
In assay [2] the test system is Plasmodium falciparum. The assay is described as follows: GSK_TCMDC: Inhibition of Plasmodium falciparum Dd2 in whole red blood cells, using parasite LDH activity as an index of growth. Test compounds present at 2uM.
Assay [3] deals with HepG2. As to the kind of experiment: GSK_TCMDC: Percent inhibition of human HepG2 cell line. Test compounds present at 10uM.

Each structure is given as a SMILES string.

As to `CC(=O)N(C)/N=C/[C@H](CCc1ccccc1)NC(=O)[C@H](CC(C)C)NC(=O)c1cccc(OCCN2CCOCC2)c1`, the Inhibition (as a rule, how much of the control response was suppressed) in assay [1] came to 89%; in assay [2] it was 65%; in assay [3], 5%.

As for `CCc1sc(CN(CCCNc2cc(=O)c3ccccc3[nH]2)Cc2sc(CC)c(Br)c2-c2ccsc2)c(-c2ccsc2)c1Br.Cl`, the Inhibition is reported as 99% in assay [1], 98% in assay [2] and 10% in assay [3].

`CC(C)C(=O)NC(c1ccc(Cl)cc1)c1ccc2cccnc2c1O` (stereo not given): the Inhibition in assay [1] was determined as 91%; in assay [2], 70%; in assay [3], 53%.

Take `O=C(NC1CCN(Cc2ccc(Cl)cc2)CC1)c1cn(-c2ccccc2)nc1-c1cccnc1`: the Inhibition is 93% in assay [1], 9% in assay [2] and 13% in assay [3].

`NC(=O)c1cccc(CN2Cc3ccccc3OC3(CCN(Cc4c[nH]c5cnccc45)CC3)C2)c1.O=C(O)C(F)(F)F`: the Inhibition is on record as 94% in assay [1], 2% in assay [2] and 9% in assay [3].

For `CC(C)c1ccc(OCC(O)CN(C)C(C)C(O)c2ccccc2)c(Br)c1.Cl` (stereo not given), the Inhibition was 95% in assay [1], 97% in assay [2] and 36% in assay [3].

With `O=C(NC1CC1)c1ccc(Cn2c(SCc3cccc(Cl)c3)nc3ccccc3c2=O)cc1`, the figures for the Inhibition in assay [1], in assay [2] and in assay [3] were 90%, 70% and 2%, respectively.

Regarding `CC(C)CCN1CCC(Oc2ccc(NC(=O)c3ccc(F)cc3)cc2Cl)CC1.O=C(O)C(F)(F)F`, the Inhibition in assay [1] was determined as 98%; in assay [2], 88%; in assay [3] it was 33%.

As for `O=[N+]([O-])c1ccc(-n2nc(Cc3ccccc3)n(Cc3cccc(F)c3)c2=S)c(C(F)(F)F)c1`, the Inhibition in assay [1] is on record as 100%; in assay [2], 100%; in assay [3] it was 4%.

For the compound `Cc1cc(=NN=CC=Cc2ccccc2)c2ccc(F)cc2[nH]1`, the Inhibition is 100% in assay [1], 30% in assay [2] and 14% in assay [3].

As to `CCCc1ccccc1Nc1nc(C)cc(N(CC)CCCN2CCCCC2)n1.O=C(O)C(F)(F)F`, the Inhibition in assay [1] is 98%; in assay [2], 49%; in assay [3] it was 27%.

On to `Cc1ccc(C(C(=O)Nc2ccc(N3CCNCC3)c(Cl)c2)c2ccccc2)cc1` (stereo not given), for which the Inhibition was found to be 97% in assay [1], 93% in assay [2] and 23% in assay [3].

In the case of `CCNc1cc(CC)nc(Nc2ccc(C)cc2)n1`, the Inhibition in assay [1] is recorded as 100%; in assay [2], 24%; in assay [3], 22%.

Turning to `O=C(Nc1ccsc1)Nc1cccc(-c2cccc(-c3nc4ccccc4[nH]3)c2)c1`, the Inhibition is given as 100% in assay [1], 55% in assay [2] and 61% in assay [3].

For `CN(C)CCOc1ccc2c(c1)CN(C)CC2c1ccccc1.Cl` (stereo not given), the Inhibition in assay [1] is 91%; in assay [2] it was 0%; in assay [3] it was 15%.

Turning to `Cc1ccc(NC(=O)NC2CCN(CCCCCNC(=O)C3CC3c3ccc(Cl)c(Cl)c3)CC2)cc1` (stereo not given), the Inhibition in assay [1] came to 100%; in assay [2] it was 19%; in assay [3] it was 35%.

On to `CN(CCCN)CCCNc1ccnc2cc(Cl)ccc12`, for which the Inhibition in assay [1] is listed as 100%; in assay [2], 0%; in assay [3] it was 1%.

With `O=C(/C=C/c1ccc(Cl)c(Cl)c1)NCCCCCN1CCC(C(=O)Nc2ccc(Cl)c(Cl)c2)CC1`, the Inhibition in assay [1] came out at 98%; in assay [2], 0%; in assay [3], 73%.

For `Br.CCCCCCCCc1c(C)nc(C)c(Br)c1O`, the Inhibition stood at 96% in assay [1], 92% in assay [2] and 0% in assay [3].

For `O=C(/C=C/c1ccc(Cl)c(Cl)c1)NCCCCCN1CCCN(C(=O)Nc2ccc(Br)cc2)CC1`, the results for the Inhibition in assay [1], in assay [2] and in assay [3] were 99%, 0% and 38%, respectively.

Regarding `CCC(C)(C)c1ccc(N2C(N)=NC(N)=NC2(C)C)cc1.Cl`, the results for the Inhibition in assay [1], in assay [2] and in assay [3] were 91%, 4% and 40%, respectively.

With `Cc1cc(N[C@@H](CC(C)C)C(=O)NCCc2ccccc2)nc(NCC2CCCCC2)n1.O=C(O)C(F)(F)F`, the Inhibition came to 97% in assay [1], 65% in assay [2] and 19% in assay [3].

Consider `FC(F)(F)c1cccc(Nc2nc(-n3ccnc3)nc(-n3ccnc3)n2)c1`, for which the values for the Inhibition in assay [1], in assay [2] and in assay [3] were 97%, 9% and 5%, respectively.

With `Cc1cc(C)nc(-n2[nH]c(C)c(Cc3ccc(C(C)(C)C)cc3)c2=O)n1`, the Inhibition worked out at 88% in assay [1], 61% in assay [2] and 0% in assay [3].

With `COC(=O)[C@@H](NC(=O)[C@H](Cc1ccc(OC)c(OC)c1)Nc1ccc(C#N)c2ccccc12)c1ccc(O)cc1.O=C(O)C(F)(F)F`, the Inhibition is 100% in assay [1], 100% in assay [2] and 6% in assay [3].

As for `Nc1ccn([C@@H]2O[C@H](COC(c3ccccc3)(c3ccccc3)c3ccccc3)[C@@H](O)[C@@H]2O)c(=O)n1`, the Inhibition was 93% in assay [1], 2% in assay [2] and 26% in assay [3].

Turning to `CN1CCCC1CCNCc1cccc(-c2cnc(N3CCCC(C)(C)C3)nc2)c1` (stereo not given), the Inhibition in assay [1] is 98%; in assay [2], 95%; in assay [3], 99%.

Regarding `CC(C)(C)CC(C)(C)c1ccc(O)c(C(=O)Nc2cccc([N+](=O)[O-])c2)c1`, the Inhibition in assay [1] is on record as 95%; in assay [2], 97%; in assay [3], 49%.

As to `CC(C)c1ncc(-c2ccncc2)c(C2CCC(CNC(=O)c3cccnc3)CC2)n1` (stereo not given), the Inhibition in assay [1] came out at 89%; in assay [2], 88%; in assay [3], 0%.

On to `CCC(CSC1CCCCC1)N(C)CCN(C)C(CC)CSC1CCCCC1.Cl` (stereo not given), for which the values for the Inhibition in assay [1], in assay [2] and in assay [3] were 98%, 98% and 84%, respectively.

As for `O=C(Nc1cccc(-c2nn3ccccc3c2-c2ccnc(Nc3cccc(F)c3)n2)c1)c1c(F)ccc(F)c1Cl`, the Inhibition in assay [1] came to 93%; in assay [2] it was 38%; in assay [3], 41%.

For the compound `COc1ccc(-c2ccc(NC(=O)c3cccc(F)c3)cc2)cc1CNC(C)C.O=C(O)C(F)(F)F`, the Inhibition in assay [1] was 97%; in assay [2] it was 14%; in assay [3], 17%.

In the case of `COc1ccc(CCNc2nc(SCc3ccccc3Cl)nc3ccccc23)cc1OC`, the Inhibition stood at 94% in assay [1], 2% in assay [2] and 27% in assay [3].

For `COc1ccc2nccc(N3CCC(NCCNCc4cc5c(cn4)OCCO5)C3)c2n1.Cl` (stereo not given), the values for the Inhibition in assay [1], in assay [2] and in assay [3] were 99%, 3% and 8%, respectively.

With `CS(=O)(=O)N(c1ccc(F)cc1)c1cc(C(=O)N[C@@H](Cc2ccccc2)[C@H](O)CNCc2cccc(C(F)(F)F)c2)cc(N2CCCC2=O)c1.O=CO`, the Inhibition in assay [1] worked out at 91%; in assay [2] it was 65%; in assay [3] it was 0%.

Take `c1ccc(Oc2ccc(Nc3ccnc4cc(-c5csc(CN6CCCCC6)n5)ccc34)cc2)nc1`: the Inhibition in assay [1] worked out at 100%; in assay [2] it was 95%; in assay [3], 22%.

As for `CN(C)c1ccc(-c2cscc2C(=O)NC2CCCN(Cc3cccnc3)C2)cc1.O=C(O)C(F)(F)F` (stereo not given), the Inhibition was 89% in assay [1], 70% in assay [2] and 5% in assay [3].

For the compound `CC1CC(NCCCNc2cc(=O)c3ccccc3[nH]2)c2cc(Cl)c(Cl)c(Cl)c21` (stereo not given), the Inhibition in assay [1] was 100%; in assay [2] it was 69%; in assay [3], 0%.

With `CCN(CC)CCNC(=O)c1ccc(NC(=O)c2oc3c(Cl)cccc3c2C)cc1`, the Inhibition in assay [1] is given as 98%; in assay [2], 68%; in assay [3] it was 24%.

Consider `C=C(C)CSc1nc2c(c(=O)n1CCc1ccccc1)C1(CCCC1)Cc1ccccc1-2`, for which the Inhibition in assay [1] amounted to 100%; in assay [2], 80%; in assay [3], 14%.

On to `CCN1CCN(c2cc(C)c3cc(NC(=O)c4cncc(Br)c4)ccc3n2)CC1`, for which the Inhibition in assay [1] came out at 97%; in assay [2], 63%; in assay [3] it was 3%.

Consider `CC(Cc1ccc(C(=O)N2CCN(C(=O)c3ccc(CC(C)NCCc4cccc(Cl)c4)cc3)CC2)cc1)NCCc1cccc(Cl)c1` (stereo not given), for which the values for the Inhibition in assay [1], in assay [2] and in assay [3] were 100%, 85% and 99%, respectively.

Regarding `COc1ccc(NC(=O)c2csc(-c3cc(NC(=O)c4ccnc(N5CCCC5)c4)ccc3C)c2)cc1N1CCN(C)CC1.O=C(O)C(F)(F)F`, the Inhibition is recorded as 100% in assay [1], 80% in assay [2] and 4% in assay [3].

Regarding `CCNc1cc(C)nc(Nc2ccc(NC(=O)Cc3ccc(OC)cc3)cc2)n1`, the Inhibition was determined as 100% in assay [1], 47% in assay [2] and 30% in assay [3].

`COc1cccc2c(NCCNc3ccnc4c(OC)cccc34)ccnc12.Cl`: the values for the Inhibition in assay [1], in assay [2] and in assay [3] were 93%, 86% and 11%, respectively.

With `CNC(=N)c1ccc(NC(=O)Nc2ccc(C(=N)NC)cc2)cc1.Cl`, the results for the Inhibition in assay [1], in assay [2] and in assay [3] were 84%, 71% and 0%, respectively.

Turning to `OC1CCC(Nc2ccc3ncc(-c4ccc5ccccc5c4)n3n2)CC1` (stereo not given), the Inhibition in assay [1] is 95%; in assay [2], 94%; in assay [3], 52%.

For the compound `COCCn1c(SC(C)C(=O)Nc2cc(C(F)(F)F)ccc2Cl)nc2ccccc2c1=O` (stereo not given), the results for the Inhibition in assay [1], in assay [2] and in assay [3] were 97%, 95% and 8%, respectively.

On to `N#Cc1ccc(C=Cc2nccc3c2[nH]c2ccccc23)cc1`, for which the Inhibition in assay [1] was 97%; in assay [2], 28%; in assay [3], 33%.

For `C(=NN=c1cc(-c2ccccc2)[nH]c2ccccc12)c1cccnc1`, the Inhibition in assay [1] is listed as 87%; in assay [2], 13%; in assay [3] it was 23%.

As to `O=C(Nc1cccc(-c2cccc(-c3nc4ccccc4[nH]3)c2)c1)Nc1ccc(F)c(F)c1F`, the Inhibition in assay [1] turned out to be 98%; in assay [2] it was 95%; in assay [3] it was 78%.

`CN(CCCN(C)c1cc(NC(=O)c2ccc(F)cc2)ccn1)Cc1cccc(F)c1.O=C(O)C(F)(F)F`: the Inhibition in assay [1] worked out at 83%; in assay [2] it was 60%; in assay [3], 0%.

As to `COc1ccc(NC(=O)Nc2cccc(-c3ccc(-c4nc5cccc(C)c5[nH]4)s3)c2)cc1`, the Inhibition was determined as 100% in assay [1], 32% in assay [2] and 23% in assay [3].

As for `Cc1cccc2nc(-c3ccc(-c4ccc(NC(=O)C(C)CN(C)C)cc4)s3)[nH]c12` (stereo not given), the Inhibition amounted to 100% in assay [1], 98% in assay [2] and 23% in assay [3].

In the case of `CC(C)(C)c1ccc(OC(=O)c2ccc(NC(=O)N[C@@H](Cc3ccc(O)cc3)C(=O)NC3CCN(Cc4ccc(O)cc4)C3)cc2)cc1.O=C(O)C(F)(F)F` (stereo not given in full), the figures for the Inhibition in assay [1], in assay [2] and in assay [3] were 92%, 67% and 0%, respectively.

With `O=C(N/C=N/c1cc([N+](=O)[O-])c(-c2cccnc2)n1-c1ccc(O)cc1)c1ccccc1`, the figures for the Inhibition in assay [1], in assay [2] and in assay [3] were 100%, 62% and 17%, respectively.

For the compound `CN(c1ccccc1C(=O)Nc1cc(Cl)ccc1Oc1ccccc1)S(=O)(=O)c1ccccc1`, the Inhibition in assay [1] worked out at 99%; in assay [2], 42%; in assay [3], 47%.

Regarding `O=C(O)C(F)(F)F.c1ccc2c(c1)CN(Cc1ccsc1)CC1(CCN(Cc3c[nH]c4cnccc34)CC1)O2`, the Inhibition turned out to be 87% in assay [1], 75% in assay [2] and 38% in assay [3].

On to `CCc1cccc(-n2c(=O)c3cccnc3n2CC(=O)NCc2ccccc2Cl)c1`, for which the Inhibition in assay [1] is 98%; in assay [2], 19%; in assay [3], 25%.

Consider `CCCc1cc(=O)[nH]c(-n2nc(C)cc2NC(=O)c2cc3ccccc3o2)n1`, for which the Inhibition was 90% in assay [1], 63% in assay [2] and 39% in assay [3].
